Here are results for 91 compounds from PubChem BioAssay AID602440 (Sanford-Burnham Center for Chemical Genomics, 2012).

What is called inhibition is the change of the read-out against control, counted positive when it falls.

Among all 360,000 compounds or so, about 2,300 (0.64%) were called active. The sample holds actives, similar compounds and a random draw of the others, so the mix is not that of the screen. Rule as the data show it: active = inhibition mostly above about 40% (no sharp cut-off); inactive = mostly below about 27%.

Sentrin-specific protease 8 (Homo sapiens), sequence (Q96LD8 whole entry, looked up): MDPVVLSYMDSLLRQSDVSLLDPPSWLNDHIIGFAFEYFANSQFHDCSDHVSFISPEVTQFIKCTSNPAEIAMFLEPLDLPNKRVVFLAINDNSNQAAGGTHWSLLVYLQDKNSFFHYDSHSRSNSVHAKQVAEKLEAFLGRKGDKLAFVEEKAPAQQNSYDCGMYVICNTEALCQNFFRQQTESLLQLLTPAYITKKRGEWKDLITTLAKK

The experiment has as its target Sentrin-specific protease 8 (Homo sapiens) (UniProt Q96LD8). Put plainly: blockers of SENP8 deneddylase activity – biochemical, fluorescence, Nedd8 protein substrate, uHTS, primary screen (AID 602440). As to conditions: recombinant SENP8, Nedd8 substrate fluorescence; at 20 µM; stronger effect = higher value.
Take `COc1ccc(CNC(=O)CN(C(=O)c2csnn2)c2cnc3ccccc3c2)cc1`: the inhibition was -222% (inactive).

Turning to `CCOC(=O)C1CCCCN1Cc1ccc(OC)c(OC)c1OC` (stereo unspecified), the inhibition was -4.4% (inactive).

Consider `O=C(NCc1ccco1)/C(=C/c1cccc([N+](=O)[O-])c1)NC(=O)c1ccco1`, for which the inhibition was 15.2% (inactive).

For the compound `COc1cc(C(=S)N2CCOCC2)cc(OC)c1OC(=O)c1cc([N+](=O)[O-])cc([N+](=O)[O-])c1`, the inhibition is 40.9% (active).

As to `Cc1ccc(-c2nn(-c3ccccc3)cc2/C=C/C(=O)Nc2cccc(S(N)(=O)=O)c2)cc1`, the inhibition is -81.3% (inactive).

For the compound `O=C(c1cccnc1)N(c1cc2sc(=O)oc2c2ccccc12)S(=O)(=O)c1ccccc1`, the inhibition is 7.7% (inactive).

For the compound `C#CCOc1ccccc1/C=C1/C(=O)ON=C1C`, the inhibition is 13.5% (inactive).

Consider `O=C(CCN1C(=O)COc2ccccc21)NCCCN1CCN(c2ccc(F)cc2)CC1`, for which the inhibition is 12.7% (inactive).

Turning to `COc1cc(CN2CCCN(C)CC2)c([N+](=O)[O-])cc1OC`, the inhibition is 11.8% (inactive).

Consider `COc1ccc(C(=O)CCc2ccccc2O)c(OC)c1`, for which the inhibition is 9.3% (inactive).

Consider `CC[n+]1cc(C)ccc1/C=C/c1ccc(N(C)C)cc1`, for which the inhibition is 18.1% (inactive).

Turning to `C/C(=N\Nc1ccccc1)c1cccs1`, the inhibition was -20.5% (inactive).

In the case of `COc1ccc(NC(=O)CSc2nnnn2-c2cccc(OC)c2)cc1`, the inhibition was 10.5% (inactive).

As to `COc1ccc(C(=O)C(C)OC(=O)c2cccc(S(=O)(=O)Nc3c(C)n(C)n(-c4ccccc4)c3=O)c2)cc1` (stereo unspecified), the inhibition was 5.8% (inactive).

On to `Cc1ccc(NC(=O)CN(C)C(=O)c2cccc(S(=O)(=O)N3CCCC3)c2)cc1`, for which the inhibition is 18.7% (inactive).

Take `Cc1cc2c(C)nc(N/N=C/c3ccccc3)nc2o1`: the inhibition is -29.4% (inactive).

As for `C[C@H]1CN([C@@H](C)CO)C(=O)CCCn2cc(nn2)CO[C@@H]1CN(C)S(=O)(=O)c1ccc(-n2cccn2)cc1`, the inhibition is 8.3% (inactive).

With `CC(C(=O)NC1CCCC1)N1CCN(S(=O)(=O)c2ccccc2Cl)CC1` (stereo unspecified), the inhibition was 7.4% (inactive).

As to `O=C(COC(=O)c1ccc(Br)o1)NC12CC3CC(CC(C3)C1)C2`, the inhibition was 10% (inactive).

`Cc1ccc(N(Cc2ccccc2O)C(=O)c2ccccc2F)cc1`: the inhibition is 43.7% (active).

Take `NN=C(NN=Cc1ccccc1)c1ccccc1`: the inhibition is 49.4% (active).

Take `CS(=O)(=O)c1ccc(C(=O)OCC(=O)NNC(=O)COc2ccc(Cl)cc2)cc1`: the inhibition was 11.8% (inactive).

For `CCOC(=O)C1CCCN(C(=O)c2ccc(C)c(S(=O)(=O)N3CCCCC3)c2)C1` (stereo unspecified), the inhibition was 4.6% (inactive).

With `O=C1c2ccccc2C(=O)C1c1ccccc1`, the inhibition was 4.5% (inactive).

In the case of `CC1(C)Cc2cccc(OCC(=O)Nc3nccs3)c2O1`, the inhibition is 42.4% (active).

Regarding `CC(C)c1ccc(NC(=O)[C@@H](NC(=O)N2CC(=O)Nc3ccccc32)C(C)C)cc1`, the inhibition is 8.3% (inactive).

For `COc1cc(N2CCCC2)c(OC)cc1/C=C(/C#N)c1cccc(Br)c1`, the inhibition was 75.3% (active).

For `Cc1cc(C)cc(NC(=O)CCN2C(=O)c3ccccc3C2=O)c1`, the inhibition is 8.2% (inactive).

Consider `C/C(=N/NC(=O)c1ccc(Br)o1)c1ccc(C)o1`, for which the inhibition was -3.6% (inactive).

As for `CC(C)CCNC(=O)C1CCC(CNc2c(N3CCC(C)CC3)c(=O)c2=O)CC1` (stereo unspecified), the inhibition was 42.8% (active).

Take `CCc1ccccc1NC(=O)[C@@H]1CCC(=O)N1C1OC(=O)c2c1ccc(OC)c2OC` (stereo partly specified): the inhibition was 58.1% (active).

In the case of `CC(C)C[C@@H](CO)N1CCN(Cc2ccc(O)cc2)CCC1=O`, the inhibition was -5% (inactive).

For `COc1ccc(S(=O)(=O)Nc2ccc3cn[nH]c3c2)cc1[N+](=O)[O-]`, the inhibition is 45.4% (active).

Regarding `CN1CCN(CC(=O)C23CC4CC(CC(C4)C2)C3)CC1`, the inhibition was 8% (inactive).

Turning to `CCCCC1=CC2=CC(=O)C(C)(OC(=O)CC)C(=O)C2=CN1CCCOC(C)C` (stereo unspecified), the inhibition was -190% (inactive).

Take `O=C(NNc1nc(N2CCCC2)nc(N2CCCC2)n1)c1ccccc1`: the inhibition is 5.2% (inactive).

Turning to `CN(CC(=O)Nc1ccccc1Cl)C(=O)c1ccccc1SCC(=O)N1CCCC1`, the inhibition was 3.2% (inactive).

With `O=C(O)CC1S/C(=N\N=C/c2ccccc2O)N(c2ccc(O)cc2)C1=O` (stereo unspecified), the inhibition is -14.4% (inactive).

In the case of `O=[N+]([O-])c1ccc(N2CCSCC2)cc1O`, the inhibition is 57% (active).

Take `CC(C)c1ccc(S(=O)(=O)N2CCN(C(=O)c3ccc(N4CCCC4)c([N+](=O)[O-])c3)CC2)cc1`: the inhibition is 11.9% (inactive).

As to `CCCCNC(=O)C[C@@H]1C[C@@]2(C(=O)OC)CC(C)(C)CC=C2N(Cc2ccco2)C1=O`, the inhibition is 6% (inactive).

Take `O=C(Nc1ccccc1C(=O)N1CCOCC1)C1CCC(=O)N1C1CCCC1` (stereo unspecified): the inhibition was 7.7% (inactive).

Consider `CCOc1ccc(NC(=O)c2cccc3c2C(=O)N(CC2CCCO2)C3)cc1` (stereo unspecified), for which the inhibition was 5.6% (inactive).

For `Cc1ccnc(N2CCN(C(=O)CSc3nc4ccccc4nc3N3CCCCC3)CC2)c1`, the inhibition is -63.3% (inactive).

In the case of `CN1CCn2cnc(C(=O)NCC(=O)OC(C)(C)C)c2C1=O`, the inhibition is 14.9% (inactive).

For the compound `CN1CCc2ccccc2C1Cc1ccccc1NC(=O)c1sc2ccccc2c1Cl` (stereo unspecified), the inhibition was 53.8% (active).

`O=[N+]([O-])c1ccc(COc2ccccc2CN2CCOCC2)cc1`: the inhibition is -0.2% (inactive).

As to `CCOC(=O)c1ccc(N2C(=O)CC(N3CC(C)OC(C)C3)C2=O)cc1` (stereo unspecified), the inhibition is 14% (inactive).

Consider `N#Cc1cccc(NC(=O)CN2CCCCCC2)c1`, for which the inhibition is 7.3% (inactive).

As to `O=C(N=C1SC2CS(=O)(=O)CC2N1Cc1ccccc1)c1ccccc1` (stereo unspecified), the inhibition was 13.8% (inactive).

Turning to `Nn1cnnc1N/N=C/c1cc([N+](=O)[O-])c(Cl)cc1Cl`, the inhibition was 51.7% (active).

In the case of `O=C(N/N=C/c1ccc(Br)o1)c1cncc(Br)c1`, the inhibition is -18.2% (inactive).

On to `Cc1noc(C)c1NC(=O)Nc1ccc2c(c1)C(=O)N([C@H](C)CO)C[C@H](C)[C@@H](CN(C)S(=O)(=O)c1cn(C)cn1)O2`, for which the inhibition was -6% (inactive).

Regarding `C[C@@H](O)c1nc2ccccc2n1N`, the inhibition is 19% (inactive).

For the compound `O=C(/C=C/c1ccc([N+](=O)[O-])o1)NNC(=O)c1ccc(F)cc1`, the inhibition is 19.8% (inactive).

Consider `COc1ccc(NC(=O)/C(N=Nc2cccc(S(=O)(=O)Nc3ccc(SC(F)F)cc3)c2)=C(\C)O)cc1`, for which the inhibition is 38.3% (active).

Consider `COC(=O)C1=C(C(=O)c2ccc(C)cc2)C(c2ccccc2)n2nnnc2N1` (stereo unspecified), for which the inhibition is 44.3% (active).

Consider `CCN1CCC2(CC1)N=C(c1ccc(F)cc1)C(=S)N2C(=O)c1ccc(C)cc1`, for which the inhibition is 48.7% (active).

In the case of `Nc1ncnc2c1ncn2[C@@H]1O[C@H](C(=O)N2CCCN(Cc3ccccc3F)CC2)[C@@H](O)[C@H]1O`, the inhibition was 18.2% (inactive).

For the compound `N#Cc1cccc(NC(=O)c2cc(C3CCCCN3C(=O)CCc3ccccc3)on2)c1` (stereo unspecified), the inhibition was 8.1% (inactive).

For the compound `CCOC(=O)c1ccc2c(c1)nc(C)n2CC`, the inhibition was 17.4% (inactive).

`COc1cc(NC(=O)c2cc([N+](=O)[O-])ccc2Br)ccc1NC(=O)c1ccco1`: the inhibition is 32.3% (inactive).

`COc1ccc(/C=C2/C(=O)OCc3cc(OC)c(OC)cc32)c(OC)c1`: the inhibition is 20.7% (inactive).

Regarding `Cc1oc2c(c1C(=O)N1CCOCC1)C(=O)c1ccccc1C2=O`, the inhibition was 61.3% (active).

Regarding `CCOC(=O)N1CCC(Nc2c(NCCCN3CCN(c4ccc(OC)cc4)CC3)c(=O)c2=O)CC1`, the inhibition was 63.9% (active).

On to `NCCCCC(C(=O)O)N(C(=O)OCc1ccccc1)C(=O)OCc1ccccc1` (stereo unspecified), for which the inhibition is 15.2% (inactive).

Consider `O=C1Nc2c(Br)cc(Br)cc2C1(O)N1CCOCC1` (stereo unspecified), for which the inhibition was 60.2% (active).

With `O=C(OCC(=O)c1cccs1)c1ccc([N+](=O)[O-])o1`, the inhibition is 29.2% (inactive).

With `CCOC(=O)C1CCCN(C(=O)c2ccc(C)c(F)c2)CC1` (stereo unspecified), the inhibition was 40.6% (active).

Consider `CCC(C)(C)NC(=O)C(c1ccc(O)cc1)N(Cc1ccco1)C(=O)CCC(=O)Nc1ccccn1` (stereo unspecified), for which the inhibition was -20.6% (inactive).

In the case of `Cc1cc(C)nc(SCc2nnc(SCC(=O)OC3CCCCC3)o2)n1`, the inhibition is 6.5% (inactive).

Regarding `C[C@H]1CN([C@@H](C)CO)C(=O)CCCn2cc(nn2)CO[C@@H]1CN(C)S(=O)(=O)c1ccc(-c2ccccc2)cc1`, the inhibition was 12.7% (inactive).

Consider `COc1ccc(CCNC(=O)COC(=O)C2CC2C)cc1` (stereo unspecified), for which the inhibition was 9.7% (inactive).

`NC(=O)C1CC(=O)N(c2ccc(OCC(=O)NCc3ccccc3)cc2)C1` (stereo unspecified): the inhibition is 5.3% (inactive).

On to `Cc1nc2ccccc2n1CC(O)c1ccccc1` (stereo unspecified), for which the inhibition is 0.7% (inactive).

As for `Cc1nc(C(=O)NCc2ccccc2)sc1C1(C)CC(c2cccnc2)=NO1` (stereo unspecified), the inhibition was 8.5% (inactive).

Regarding `CCCc1c(-c2ccccc2F)ncn1Cc1ccccc1OC`, the inhibition is 2.7% (inactive).

For `O=C(Nc1ccc2c(c1)[C@@H]1C[C@@H](CC(=O)N3CCCCC3)O[C@@H](CO)[C@@H]1O2)NC1CCCCC1`, the inhibition is 15.5% (inactive).

Consider `O=C(COc1ccccc1)N1CCc2ccccc2C1`, for which the inhibition was 42.5% (active).

With `Cc1ccc2c(Cl)c(C(=O)Nc3nn[nH]n3)sc2c1`, the inhibition is -0.2% (inactive).

On to `COc1cc(C(=S)N2CCOCC2)cc(OC)c1OC(=O)c1ccc([N+](=O)[O-])cc1[N+](=O)[O-]`, for which the inhibition was 11.9% (inactive).

With `CCN(CC(=O)NC1CCS(=O)(=O)C1)S(=O)(=O)c1ccccc1` (stereo unspecified), the inhibition is 3.6% (inactive).

Take `COC(=O)C1=C(C(=O)OC)[C@@H]2N(C)c3ccccc3[C@@]23C[C@@H](C(=O)OC)N(C(=O)c2ccco2)C3=N1`: the inhibition is 3.7% (inactive).

As to `CC(C)CC(=O)N=C1SC2CS(=O)(=O)CC2N1CCc1ccccc1` (stereo unspecified), the inhibition was 42% (active).

For the compound `COc1ccc(N(CC(=O)NCCSCc2cccc(Cl)c2)S(C)(=O)=O)cc1`, the inhibition was 16.9% (inactive).

On to `COc1cc(C(C(=O)NC2CCCC2)N(C(=O)c2ccco2)c2ccccc2C(C)=O)cc(OC)c1OC` (stereo unspecified), for which the inhibition was 10.1% (inactive).

With `O=C(CN(C(=O)c1csnn1)c1cccc(F)c1)NCc1ccc(F)cc1`, the inhibition was 8.3% (inactive).

With `COc1ccc(C2=NOC(C(=O)NCc3ccco3)C2)cc1OC` (stereo unspecified), the inhibition is 7.1% (inactive).

As to `Cc1cc(O)c(NC(=O)c2ccc(C)c([N+](=O)[O-])c2)cc1C`, the inhibition is 3.9% (inactive).

`O=C(CN1CCN(c2cccc(Cl)c2)CC1)Nc1ccc(S(=O)(=O)N2CCOCC2)cc1`: the inhibition was 15% (inactive).

As to `Cc1cc(NC(=O)CCC(=O)N(Cc2ccccc2)C(C(=O)NC2CCCC2)c2ccc(C)o2)no1` (stereo unspecified), the inhibition is 1.5% (inactive).
